For 42 sequences, binding signal results are on record in article PMC9838217, “Structure of SALL4 zinc finger domain reveals link between AT-rich DNA binding and Okihiro syndrome”.

Residue numbers refer to the chain shown, from its start.

What all share (test): HT-SELEX; high values mean tight binding
Holding throughout (conditions): protein: recombinant; vector His6-GST; dsDNA, one strand shown

One assay deals with T1, SALL4 ZFC4 WT (HT-SELEX) (Mus musculus, UniProt Q8BX22 870-940).
T1 sequence: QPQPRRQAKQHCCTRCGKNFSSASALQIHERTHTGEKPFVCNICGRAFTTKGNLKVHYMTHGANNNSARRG
In a few lines: (§1)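 In triplicate selections of up to 6 cycles, purified recombinant mouse SALL4 zinc finger cluster 4 (residues 870–940, 1 µg) was incubated 10 min at room temperature with library DNA (1.5 µg, then 200 ng) in 100 µl of 10 mM Tris–HCl pH 7.5, 50 mM NaCl, poly(dI-dC) and DTT, and complexes were captured on Ni2+ beads, washed and PCR-amplified. Sequencing was done on MiSeq with scanning for 6-mers. The binding signal is each canonical k-mer's read fraction, reported as fold change against the initial random library.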

Assay [1] has as its target T2, SALL4 ZFC4 R900W (HT-SELEX) (Mus musculus, UniProt Q8BX22 870-940, R900W).
T2 sequence: T1 sequence with R31W
In a few lines:
as §1

For assay [2], the target named is T3, SALL4 ZFC4 G921D (HT-SELEX) (Mus musculus, UniProt Q8BX22 870-940, G921D).
T3 sequence: T1 sequence with G52D
Summed up:
as §1

Regarding CTTTCA, the binding signal was found to be 1.3 ± 0.0524 fold-change vs cycle 0 with SALL4 ZFC4 WT (HT-SELEX), 1.47 ± 0.103 fold-change vs cycle 0 in assay [1] and 1.35 ± 0.102 fold-change vs cycle 0 in assay [2].

GGGAGA: the binding signal in the assay with SALL4 ZFC4 WT (HT-SELEX) was 0.48 ± 0.0185 fold-change vs cycle 0; in assay [1], 0.566 ± 0.0484 fold-change vs cycle 0; in assay [2] it was 0.638 ± 0.033 fold-change vs cycle 0.

Consider GTAAAA, for which the figures for the binding signal (with SALL4 ZFC4 WT (HT-SELEX); in assay [1]; in assay [2]) were 1.69 ± 0.0918 fold-change vs cycle 0, 1.73 ± 0.0898 fold-change vs cycle 0 and 1.53 ± 0.125 fold-change vs cycle 0, respectively.

On to GGGACA, for which the binding signal with SALL4 ZFC4 WT (HT-SELEX) was found to be 0.383 ± 0.0239 fold-change vs cycle 0; in assay [1], 0.458 ± 0.0236 fold-change vs cycle 0; in assay [2], 0.564 ± 0.0569 fold-change vs cycle 0.

CACTCA: the binding signal with SALL4 ZFC4 WT (HT-SELEX) is 0.83 ± 0.0249 fold-change vs cycle 0; in assay [1] it was 0.928 ± 0.0236 fold-change vs cycle 0; in assay [2] it was 0.995 ± 0.0233 fold-change vs cycle 0.

On to AGTTAT, for which the binding signal with SALL4 ZFC4 WT (HT-SELEX) stood at 2.81 ± 0.247 fold-change vs cycle 0; in assay [1] it was 2.13 ± 0.15 fold-change vs cycle 0; in assay [2], 1.89 ± 0.186 fold-change vs cycle 0.

Take ACGTGG: the binding signal with SALL4 ZFC4 WT (HT-SELEX) stood at 0.369 ± 0.00823 fold-change vs cycle 0; in assay [1] it was 0.462 ± 0.0221 fold-change vs cycle 0; in assay [2] it was 0.54 ± 0.0513 fold-change vs cycle 0.

Turning to AGAAGA, the binding signal with SALL4 ZFC4 WT (HT-SELEX) was 1.43 ± 0.0638 fold-change vs cycle 0; in assay [1] it was 1.64 ± 0.118 fold-change vs cycle 0; in assay [2], 1.47 ± 0.162 fold-change vs cycle 0.

As to AGACTG, the values for the binding signal (with SALL4 ZFC4 WT (HT-SELEX); in assay [1]; in assay [2]) were 0.764 ± 0.0533 fold-change vs cycle 0, 0.926 ± 0.0316 fold-change vs cycle 0 and 0.92 ± 0.0254 fold-change vs cycle 0, respectively.

As to AAATCG, the binding signal worked out at 0.874 ± 0.0288 fold-change vs cycle 0 with SALL4 ZFC4 WT (HT-SELEX), 0.918 ± 0.0124 fold-change vs cycle 0 in assay [1] and 1.02 ± 0.0396 fold-change vs cycle 0 in assay [2].

Take CGTAGA: the binding signal came to 0.623 ± 0.00876 fold-change vs cycle 0 with SALL4 ZFC4 WT (HT-SELEX), 0.7054 ± 0.00296 fold-change vs cycle 0 in assay [1] and 0.786 ± 0.024 fold-change vs cycle 0 in assay [2].

Consider CATGAC, for which the values for the binding signal (in the assay with SALL4 ZFC4 WT (HT-SELEX); in assay [1]; in assay [2]) were 0.822 ± 0.0546 fold-change vs cycle 0, 0.938 ± 0.0407 fold-change vs cycle 0 and 1 ± 0.0669 fold-change vs cycle 0, respectively.

As to ATGCGA, the binding signal worked out at 0.525 ± 0.0387 fold-change vs cycle 0 with SALL4 ZFC4 WT (HT-SELEX), 0.556 ± 0.0155 fold-change vs cycle 0 in assay [1] and 0.689 ± 0.0646 fold-change vs cycle 0 in assay [2].

In the case of TACATA, the binding signal was found to be 2.44 ± 0.175 fold-change vs cycle 0 with SALL4 ZFC4 WT (HT-SELEX), 2.02 ± 0.121 fold-change vs cycle 0 in assay [1] and 1.78 ± 0.178 fold-change vs cycle 0 in assay [2].

As to AATTTC, the values for the binding signal (with SALL4 ZFC4 WT (HT-SELEX); in assay [1]; in assay [2]) were 2.1 ± 0.178 fold-change vs cycle 0, 1.76 ± 0.0861 fold-change vs cycle 0 and 1.64 ± 0.101 fold-change vs cycle 0, respectively.

Consider ATGTTA, for which the figures for the binding signal (in the assay with SALL4 ZFC4 WT (HT-SELEX); in assay [1]; in assay [2]) were 2.16 ± 0.126 fold-change vs cycle 0, 2.08 ± 0.106 fold-change vs cycle 0 and 1.83 ± 0.212 fold-change vs cycle 0, respectively.

Take AAGAAC: the binding signal is 1.29 ± 0.0399 fold-change vs cycle 0 with SALL4 ZFC4 WT (HT-SELEX), 1.49 ± 0.0657 fold-change vs cycle 0 in assay [1] and 1.38 ± 0.123 fold-change vs cycle 0 in assay [2].

Consider ATGCAC, for which the binding signal is 0.606 ± 0.0179 fold-change vs cycle 0 with SALL4 ZFC4 WT (HT-SELEX), 0.667 ± 0.022 fold-change vs cycle 0 in assay [1] and 0.775 ± 0.052 fold-change vs cycle 0 in assay [2].

With ATCAAT, the binding signal with SALL4 ZFC4 WT (HT-SELEX) was 2.28 ± 0.171 fold-change vs cycle 0; in assay [1], 2.07 ± 0.0713 fold-change vs cycle 0; in assay [2] it was 1.9 ± 0.133 fold-change vs cycle 0.

TGCCAA: the binding signal was 0.456 ± 0.0199 fold-change vs cycle 0 in the assay with SALL4 ZFC4 WT (HT-SELEX), 0.502 ± 0.00872 fold-change vs cycle 0 in assay [1] and 0.652 ± 0.0602 fold-change vs cycle 0 in assay [2].

On to CACCAC, for which the binding signal was determined as 0.402 ± 0.0296 fold-change vs cycle 0 in the assay with SALL4 ZFC4 WT (HT-SELEX), 0.465 ± 0.0324 fold-change vs cycle 0 in assay [1] and 0.587 ± 0.0576 fold-change vs cycle 0 in assay [2].

AGTCCA: the figures for the binding signal (with SALL4 ZFC4 WT (HT-SELEX); in assay [1]; in assay [2]) were 0.746 ± 0.0239 fold-change vs cycle 0, 0.878 ± 0.0374 fold-change vs cycle 0 and 0.929 ± 0.0398 fold-change vs cycle 0, respectively.

Turning to ATCATA, the binding signal with SALL4 ZFC4 WT (HT-SELEX) was 2.91 ± 0.29 fold-change vs cycle 0; in assay [1], 2.08 ± 0.118 fold-change vs cycle 0; in assay [2], 1.88 ± 0.177 fold-change vs cycle 0.

With CATTGC, the binding signal worked out at 0.645 ± 0.0305 fold-change vs cycle 0 in the assay with SALL4 ZFC4 WT (HT-SELEX), 0.712 ± 0.0136 fold-change vs cycle 0 in assay [1] and 0.825 ± 0.0379 fold-change vs cycle 0 in assay [2].

For GTCCTA, the binding signal in the assay with SALL4 ZFC4 WT (HT-SELEX) is 0.764 ± 0.0287 fold-change vs cycle 0; in assay [1], 0.905 ± 0.0413 fold-change vs cycle 0; in assay [2], 0.9363 ± 0.00722 fold-change vs cycle 0.

For TGATAA, the binding signal with SALL4 ZFC4 WT (HT-SELEX) was determined as 2.35 ± 0.175 fold-change vs cycle 0; in assay [1] it was 2.08 ± 0.2 fold-change vs cycle 0; in assay [2], 1.87 ± 0.208 fold-change vs cycle 0.

Regarding CAGACC, the results for the binding signal (with SALL4 ZFC4 WT (HT-SELEX); in assay [1]; in assay [2]) were 0.367 ± 0.0114 fold-change vs cycle 0, 0.461 ± 0.0322 fold-change vs cycle 0 and 0.553 ± 0.0477 fold-change vs cycle 0, respectively.

Turning to GGATAA, the binding signal in the assay with SALL4 ZFC4 WT (HT-SELEX) amounted to 1.38 ± 0.0543 fold-change vs cycle 0; in assay [1], 1.52 ± 0.0741 fold-change vs cycle 0; in assay [2] it was 1.34 ± 0.114 fold-change vs cycle 0.

As to TCCCAA, the binding signal with SALL4 ZFC4 WT (HT-SELEX) was determined as 0.743 ± 0.0235 fold-change vs cycle 0; in assay [1] it was 0.826 ± 0.0256 fold-change vs cycle 0; in assay [2], 0.872 ± 0.0393 fold-change vs cycle 0.

For the sequence CTTGGA, the binding signal in the assay with SALL4 ZFC4 WT (HT-SELEX) amounted to 0.806 ± 0.0506 fold-change vs cycle 0; in assay [1], 0.948 ± 0.0291 fold-change vs cycle 0; in assay [2] it was 0.984 ± 0.0463 fold-change vs cycle 0.

As to CGACAA, the figures for the binding signal (with SALL4 ZFC4 WT (HT-SELEX); in assay [1]; in assay [2]) were 0.4483 ± 0.00206 fold-change vs cycle 0, 0.523 ± 0.0149 fold-change vs cycle 0 and 0.653 ± 0.0169 fold-change vs cycle 0, respectively.

In the case of AGTACC, the values for the binding signal (with SALL4 ZFC4 WT (HT-SELEX); in assay [1]; in assay [2]) were 0.813 ± 0.0272 fold-change vs cycle 0, 0.947 ± 0.0311 fold-change vs cycle 0 and 0.981 ± 0.037 fold-change vs cycle 0, respectively.

Regarding ACAGTA, the values for the binding signal (with SALL4 ZFC4 WT (HT-SELEX); in assay [1]; in assay [2]) were 1.35 ± 0.0516 fold-change vs cycle 0, 1.47 ± 0.111 fold-change vs cycle 0 and 1.37 ± 0.127 fold-change vs cycle 0, respectively.

Take CGAGAC: the binding signal with SALL4 ZFC4 WT (HT-SELEX) was 0.365 ± 0.0341 fold-change vs cycle 0; in assay [1], 0.454 ± 0.0153 fold-change vs cycle 0; in assay [2], 0.565 ± 0.0671 fold-change vs cycle 0.

Turning to AATTAT, the binding signal in the assay with SALL4 ZFC4 WT (HT-SELEX) was determined as 4.89 ± 0.536 fold-change vs cycle 0; in assay [1], 2.6 ± 0.249 fold-change vs cycle 0; in assay [2], 2.25 ± 0.303 fold-change vs cycle 0.

As for ACAGTG, the figures for the binding signal (with SALL4 ZFC4 WT (HT-SELEX); in assay [1]; in assay [2]) were 0.745 ± 0.062 fold-change vs cycle 0, 0.869 ± 0.0495 fold-change vs cycle 0 and 0.895 ± 0.0488 fold-change vs cycle 0, respectively.

Turning to AGAAAG, the binding signal was 1.31 ± 0.0378 fold-change vs cycle 0 with SALL4 ZFC4 WT (HT-SELEX), 1.52 ± 0.0945 fold-change vs cycle 0 in assay [1] and 1.36 ± 0.112 fold-change vs cycle 0 in assay [2].

Regarding AGGTGA, the binding signal with SALL4 ZFC4 WT (HT-SELEX) worked out at 0.887 ± 0.0607 fold-change vs cycle 0; in assay [1], 0.987 ± 0.0758 fold-change vs cycle 0; in assay [2], 1.04 ± 0.0735 fold-change vs cycle 0.

For the sequence ATGACC, the binding signal in the assay with SALL4 ZFC4 WT (HT-SELEX) was found to be 0.806 ± 0.0726 fold-change vs cycle 0; in assay [1], 0.891 ± 0.0488 fold-change vs cycle 0; in assay [2], 0.947 ± 0.065 fold-change vs cycle 0.

TACGTA: the values for the binding signal (with SALL4 ZFC4 WT (HT-SELEX); in assay [1]; in assay [2]) were 1.26 ± 0.0297 fold-change vs cycle 0, 1.33 ± 0.109 fold-change vs cycle 0 and 1.23 ± 0.0963 fold-change vs cycle 0, respectively.

ATATAA: the binding signal amounted to 4.98 ± 0.592 fold-change vs cycle 0 in the assay with SALL4 ZFC4 WT (HT-SELEX), 2.65 ± 0.229 fold-change vs cycle 0 in assay [1] and 2.24 ± 0.302 fold-change vs cycle 0 in assay [2].

For TCATGA, the binding signal with SALL4 ZFC4 WT (HT-SELEX) was determined as 1.45 ± 0.0979 fold-change vs cycle 0; in assay [1], 1.54 ± 0.0952 fold-change vs cycle 0; in assay [2], 1.49 ± 0.115 fold-change vs cycle 0.
